# Results filed as inconclusive are left out. A call without a number means that no potency is given here. The source made the active and inactive calls. Calls come from the whole dose curve; as a rule, active = well fitted activation curve with a large enough effect in the signal ratio in the repeat runs (not every such curve was filed as active); inconclusive = weak or mixed curves; inactive = flat fitted curve, though single readings scatter; the % refers to the signal ratio.
# Assay: p53 small molecule agonists, cell-based qHTS assay (AID 1963582)
# In short: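 Cells carrying a p53-responsive bla reporter are treated with test compounds for 16 h at 37 C; beta-lactamase activity is then detected with LiveBLAzer B/G FRET substrate after 2 h at room temperature.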
row,Compound,Potency
1,CC(C)OC(=O)c1cc2c(OCC(O)CNC(C)(C)C)cccc2[nH]1 (stereo not drawn),inactive
2,CCCCCCCCN1CCCC1=O,inactive
3,CN1CCOC(c2ccccc2)c2ccccc2C1 (stereo not drawn),inactive

# Reference: PubChem BioAssay (Tox21)
